These results are taken from PubChem BioAssay (NCI).

The panel holds about 83,000 compounds, 20% with a hit somewhere; the sample as a whole holds those more often.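 Step 1: grow cells in 96-well plates. Step 2: add test compound at a single concentration. Step 3: incubate 48 h. Step 4: record percent growth.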 The source made the active and inactive calls. Rule for the calls: active = growth percent below 10; inactive = the rest.

In this assay the test system is NCI-H522 lung. The experiment in a line: NCI-60 one-dose screen, 48 h (100 = growth as untreated, 0 = no growth, -100 = all killed). Conditions: 10 µM unless noted.
In the case of `O=C(Nc1cccc2ccccc12)c1cc2ccccc2cc1O`, the growth is 9.44% (active).
Turning to `COc1cc2c(O)n(CCCN3CCOCC3)c3c4cnc5cccc(c(=O)c3c2cc1OC)c54`, the growth is 16.9% (inactive).
Regarding `C#CCNC(=O)CC[C@@H](C)[C@H]1CC[C@H]2[C@@H]3CC[C@@H]4CC(=O)CC[C@]4(C)[C@H]3CC[C@]12C`, the growth is -63.8% [100 µM] (active).
For `COc1ccc(NC(=O)Nc2ccc(-c3cccnc3)cc2N2CCC(CO)CC2)cc1`, the growth was 25.2% (inactive).
Turning to `CC1(C(=O)O)CCC(N)(C(=O)O)C1(C)C` (configuration not stated), the growth was 97.1% (inactive).
Turning to `COc1ncc(-c2ccc3nccc(C#CCCCCC(=O)NO)c3c2)cc1NS(=O)(=O)c1ccc(F)cc1F`, the growth is -21.7% (active).
Under `O=C(O)CC1CCCCC1c1ccccc1` (configuration not stated) stands 90.1% (inactive); under `CC(C)=CC/C=C(/C)[C@H]1CC[C@]2(C)[C@@H]1CC[C@@H]1[C@@]3(C)CCC(=O)NC(C)(C)[C@@H]3CC[C@]12C`, -58% [100 µM] (active); under `Cc1nc(Cl)c2c(n1)N(C)c1ccc(Cl)cc1C(C)C2` (configuration not stated), 77.8% (inactive).
On to `Cc1ccc(N)c(O)c1`, for which the growth is 73.8% (inactive).
On to `Nc1ccc(Cl)c([N+](=O)[O-])c1`, for which the growth is 87.5% (inactive).
With `O=[N+]([O-])c1cccc(N=NNc2cccc([N+](=O)[O-])c2)c1`, the growth is 78% (inactive).
Consider `C=C(C)[C@@H]1CC[C@]2(C)[C@H](CC[C@@H]3[C@@H]([C@@](C)(O)CCC=C(C)C)CC[C@]32C)[C@@]1(C)CCC(=O)N1CCN(C)CC1`, for which the growth was -81.1% [100 µM] (active).
As for `Cn1cc(-c2noc(C(=O)c3cn(C)c4ncc(Br)cc34)n2)c2ccccc21`, the growth is 91.6% (inactive).
Under `COc1cc(NCc2ccccc2O)c2ncccc2c1` stands 88.3% (inactive).
For `Cc1ccc(C2=C/C(=C/c3ccc(Br)cc3)C(=O)N2CCc2ccc(S(N)(=O)=O)cc2)cc1`, the growth is 89% (inactive).
On to `Nc1nc(Nc2ccccc2)c2ncn(Cc3ccc4c(c3)OCO4)c2n1`, for which the growth was 43.8% (inactive).
Regarding `O=C(CCCSc1nc(-c2ccccc2)cc(-c2ccccc2)n1)NO`, the growth was -9.12% (active).
On to `FC(F)(F)c1ccc2c(c1)Sc1ccccc1N2`, for which the growth is 84.9% (inactive).
Take `O=C1NC(=O)C(Cc2ccccc2)(Cc2ccccc2)N1`: the growth is 97.5% (inactive).
As for `C=C(C)[C@@H]1CC[C@]2(C(=O)N3CCN(C)CC3)CC[C@]3(C)[C@H](CC[C@@H]4[C@@]5(C)C/C(=C/c6ccncc6)[C@H](O)C(C)(C)[C@@H]5CC[C@]43C)[C@@H]12`, the growth is -46.3% [100 µM] (active).
As to `C[C@@H](NC(=O)[C@@H](CC(=O)N1CCC(N2CCCCC2)CC1)N1C(=O)[C@@H](N2C(=O)OC[C@@H]2c2ccccc2)[C@H]1/C=C/c1cccc(Cl)c1)c1ccccc1`, the growth is 64.2% (inactive).
Under `N#C/C(=C(/O)CCCO)c1nc2ccccc2c(=O)[nH]1` stands 95% (inactive).
As for `Cn1cc(-c2nnc(-c3cn(C)c4ncc(Br)cc34)s2)c2cc(Br)ccc21`, the figure is 94.2% (inactive); as for `CC1(C)CC[C@]2(C(=O)OC(=O)[C@]34CCC(C)(C)C[C@@H]3C3=CC[C@@H]5[C@@]6(C)CCC(=O)C(C)(C)[C@@H]6CC[C@@]5(C)[C@]3(C)CC4)CC[C@]3(C)C(=CC[C@@H]4[C@@]5(C)CCC(=O)C(C)(C)[C@@H]5CC[C@]43C)[C@H]2C1`, 56.2% [100 µM] (inactive); as for `Cn1cc(-c2noc(-c3cn(C)c4ncc(Br)cc34)n2)c2cc(Cl)ccc21`, 63.1% (inactive).
In the case of `CCc1cccc(Cl)c1`, the growth is 92.9% (inactive).
As for `c1cc2ccc3cc2cc1CNCCN1CCNCc2ccc4ccc(cc4c2)CNCCN(CCNC3)CCNCc2ccc3ccc(cc3c2)CNCC1`, the growth is 0.768% (active).
On to `COc1ccc(-c2cc(-c3ccccc3)nc(NCCNc3ccnc4cc(Cl)ccc34)n2)cc1`, for which the growth is -61.9% (active).
For the compound `O=C(N/N=C\c1cc(Cl)ccc1O)N/N=C/c1cc(Cl)ccc1O`, the growth was 14% (inactive).
As to `O=C1Nc2ccccc2/C1=C/C(=O)c1ccc(N2CCCCC2)cc1`, the growth is 61.7% (inactive).
`O=c1c2c3c(sc2n2cnnc2n1Cc1ccccc1)CCCC3`: the growth is 79.2% (inactive).
For `Cn1c(=O)c(C#N)c(-c2ccco2)n2c(S(=O)(=O)Cc3ccccc3)nnc12`, the growth is 81.2% (inactive).
As for `CCCCCn1sc(=O)n(Cc2ccc(CNC(=O)OCc3ccc4cccc(O)c4n3)cc2)c1=O`, the growth was -49.1% (active).
Consider `O=C(N/N=C/c1ccc([N+](=O)[O-])cc1)c1ccc(Br)o1`, for which the growth was 88.5% (inactive).
Take `C=C(C)[C@@H]1CC[C@]2(COCCC#N)CC[C@]3(C)[C@H](CC[C@@H]4[C@@](C)(CCCNCCC#N)[C@H](C(=C)C)CC[C@]43C)[C@@H]12`: the growth was -6.77% [100 µM] (active).
As for `C=C(C)[C@@H]1CC[C@]2(C(=O)OC)CC[C@]3(C)[C@H](CC[C@@H]4[C@@]5(C)CC/C(=N\OCCC(=NCCC#N)NOCCC#N)C(C)(C)[C@@H]5CC[C@]43C)[C@@H]12`, the figure is 13.4% [100 µM] (inactive).
